Measured values taken from the supplement of paper PMC6555819.

Experiments:
Assay in all cases: PBM binding z-score (relative to random genomic background probes); higher = stronger binding; sequences stand for … in GC…GCGATTGACAGCGTAGAATGAAGG
[1] = test system: RARb homodimer (NR concentration 270 nM)
Outline: (§1)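 Binding buffer was PBS pH 7.4 with 2% milk, 0.02% Triton X-100, 1 mM DTT, 0.2 mg/mL BSA and 0.4 mg/ml salmon testes DNA. In it, ligand-free nuclear receptor dimers were incubated 1 h on custom Agilent 4×180K protein-binding microarrays carrying double-stranded probes. Antibodies against each partner (one per run) detected binding, and z-scores were calculated against random background probes after regression normalization of scanned fluorescence.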

[2] = test system: RARg:RXRa (NR concentration 270 nM, RXRa partner concentration 90 nM)
Outline: as §1

[3] = test system: RARg homodimer (NR concentration 270 nM)
Outline: as §1

[4] = test system: RXRa DBDmut IVT, anti-RXR (DBD mutation: RXRa K156A/R161A, NR concentration 90 nM)
Outline: as §1

[5] = test system: RXRa homodimer (NR concentration 180 nM)
Outline: as §1

[6] = test system: THRa:RXRa (NR concentration 90 nM, RXRa partner concentration 90 nM)
Outline: as §1

[7] = test system: THRa homodimer (NR concentration 90 nM)
Outline: as §1

[8] = test system: VDR homodimer (NR concentration 270 nM)
Outline: as §1

Row | Sequence | PBM binding z-score [1] | PBM binding z-score [2] | PBM binding z-score [3] | PBM binding z-score [4] | PBM binding z-score [5] | PBM binding z-score [6] | PBM binding z-score [7] | PBM binding z-score [8]
1 | ATATGTAGGATAGGGTCATTCAGAAAGTAGGGAA | 2.75 | 3.19 | 2.22 | 1.78 | 4.32 | 3.59 | 2.24 | 3.42
2 | CTATGTAGGTTAAGTGGGTCATTCAGTTTGAAAG | 2.4 | 1.97 | 1.95 | 0.703 | 1.73 | 1.97 | 0.347 | 2.29
3 | TATACAGGATCAAAGGCCAGAGTACGAATGTCGA | 0.878 | 0.959 | 1.02 | -0.32 | 0.857 | -0.0517 | -0.472 | 0.376
4 | TAGCCTAGGTCATTGTGCCAGTATAGTACGCATC | 2.7 | 3.4 | 3.77 | 1.9 | 2.17 | 2.61 | 1.03 | 1.2
5 | CCGAGTTGGTTACGAGGGGGCATTCAGTGCGAAT | 1.81 | 1.91 | 1.44 | 2.58 | 1.02 | 2.46 | 0.911 | 4.2
6 | CCTACTGGGCCATTCAGAGGACATTGATCATATG | 0.736 | 0.858 | 0.53 | -0.28 | -0.174 | 0.676 | 0.238 | 0.541
7 | TCGAGTAGGTTACGGGTGCATTCAGGGATGAAGA | 0.631 | 0.869 | 0.463 | 0.951 | 1.29 | 2.22 | -0.191 | 2.69
8 | TAGCCTAGGTCATTCAGGGGCCAGTATGGAAAGC | 3.26 | 6.2 | 4.83 | 1.72 | 2.92 | 3.67 | 0.641 | 1.17
9 | ATAGGTAGGTTAGGGTCATTCAGAAAGTAGGGAA | 3.99 | 4.32 | 4.06 | 2.36 | 5.28 | 4.76 | 3.77 | 4.51
10 | CGAACTAGGTCACCAGGACAATGAAGAGGTTGGA | 3.4 | 4.27 | 5.1 | 1.58 | 3.35 | 3.7 | 2.12 | 0.459
11 | ATATGTAGGTTAGGGTCATTGAGAAAGTAGGGAA | 3.51 | 4.09 | 3.1 | 2.32 | 5.3 | 4.13 | 3.44 | 3.55
12 | CGTCCAAGGTCAGAGAGGTCAGTGTATGCCGAGT | 5.2 | 6.1 | 6.77 | 3.28 | 5.29 | 4.14 | 3 | 5.78
13 | TTACCAAGGTGAAAGGTCGTTGAAGCACGCCTTG | 2.64 | 4.3 | 2 | 0.879 | 5.84 | 3.57 | 0.624 | 1.29
14 | CTCCAAAGGTCGGTTGAGGTGAGTATACGGATAA | 2.61 | 2.87 | 2.9 | 0.951 | 2.46 | 5 | 1.56 | 0.508
15 | TTACAAAGGTGAGCTGAGGTCGTTGATCCAACTC | 2.56 | 2.97 | 2.69 | 0.365 | 2.51 | 4.84 | 1.73 | 2.57
16 | CGAACTAGGTCACCAGGACAGTGATGAGGTTGGA | 3.53 | 4.4 | 5.41 | 1.28 | 3.45 | 3.42 | 2.08 | 1.13
17 | CCTTGCGGGTCACTGACAGGTTATAGCATTTGGA | 2.97 | 5.46 | 4.17 | 1.77 | 4.49 | 2.8 | 0.354 | 0.664
18 | TTACGAAGGTGAAAGGTCGTTGATGCACGCCTTG | 2.49 | 4.08 | 2.19 | 0.342 | 5.5 | 2.33 | 0.141 | 1.25
19 | CGTCCAAGGTCAGCAGGTCACTGAAAGCGACGTG | 5.25 | 7.24 | 7.65 | 2.86 | 6.51 | 4.32 | 2.37 | 1.88

Row | Sequence | PBM binding z-score [1] | PBM binding z-score [2] | PBM binding z-score [3] | PBM binding z-score [4] | PBM binding z-score [5] | PBM binding z-score [6] | PBM binding z-score [7] | PBM binding z-score [8]
20 | CGAAATAGGTCACCAGGACAGTGAAGAGGTTGGA | 3.91 | 5.54 | 5.96 | 0.868 | 5.18 | 3.12 | 0.942 | 0.687
21 | CTCTGTAGGTTAAGGGGGTCATTCAGTTTGAAAG | 3.87 | 5.32 | 4.07 | 2.52 | 5.91 | 3.86 | 2.34 | 5.47
22 | ACTAGTTGCTCAGCTGAGGTCACACACAATTCGG | 3.77 | 3.37 | 2.72 | 1.09 | 3.6 | 4.23 | 4.94 | 3.14
23 | CGAACTAGGTCAAAGGACAGTGCAAGGCGACGTA | 3.1 | 3.95 | 4.42 | 1.15 | 3.24 | 2.57 | 0.81 | 0.767
24 | ACTCGGAGGACAGAGGTCAGAGCTACGCCAGTGA | 3.82 | 4.6 | 4.17 | 0.707 | 4.17 | 3.03 | 0.579 | 1.19
25 | AGTCAAAGTTCACGACGAGGTAACGTAAAGCACG | 4.35 | 6.88 | 6.88 | 4.21 | 5.95 | 4.41 | 1.36 | 3.96
26 | CAAACTAGGTCAAGGGGTCAAAGTCCGCTTCCCG | 5.65 | 8 | 7.19 | 2.98 | 8.47 | 4.64 | 2.49 | 4.55
27 | CGTCCAAGGTCAGAGAGGTCACTGAATGCCGAGT | 5.89 | 7.04 | 7.93 | 3.39 | 6.93 | 4.71 | 3.53 | 6.07
28 | GCTGCTAGGTCAGGTTGGTCAACTAACGGGTACG | 2.85 | 2.92 | 3.89 | 0.438 | 1.17 | 1.91 | 0.472 | 0.97
29 | CCGAGTAGGTTACGAGGGGGCATACAGTGCGAAT | 2.29 | 3.21 | 2.68 | 1.2 | 2.14 | 3.61 | 0.618 | 2.68
30 | CTATGTTGGTTAAGGGGGTCATTCAGTTTGAAAG | 3.86 | 4.63 | 3.46 | 2.63 | 5.18 | 3.75 | 3.17 | 6.63
31 | TAGCCTAAGTCATGGGCCAGTATACCACGCGAAC | 0.0501 | 0.0528 | 0.13 | -0.416 | 0.289 | -0.0695 | -0.257 | -0.135
32 | ATCGAAAGGTCGACGAGGTGAGAATACACCGTTT | 3.04 | 4.56 | 4.16 | 1.15 | 4.87 | 4.05 | 0.736 | 0.942
33 | TTACCAAGGTAAAAGGTCGTTGATGCACGCCTTG | 2.14 | 2.79 | 1.22 | 0.317 | 3.68 | 2.63 | 0.000698 | 1.44
34 | ATCTCTAGGTAAAGGTCAGTGAAAGATCGATAGA | 4.26 | 4.52 | 5.13 | 0.521 | 4.35 | 2.98 | 0.87 | 1.17
35 | CTATGGAGGTTAAGGGGGTCATTCAGTTTGAAAG | 4.08 | 5.71 | 4.46 | 3.59 | 6.48 | 4.04 | 2.95 | 6.81
36 | AGTCAAATTTCACTAGGTAACGTAAGATTCAGCT | 0.0165 | -0.19 | 0.218 | 0.395 | -0.206 | 0.638 | 0.471 | 0.31
37 | AGTCAAAGTTCATCTTGGTAACGTAAGATATGCT | 4.03 | 5.43 | 5.84 | 4.52 | 4.52 | 2.03 | -0.478 | 4.88
38 | CGAACTAGGTCACCAGGAGAGTGAAGAGGTTGGA | 3.18 | 4.34 | 5.04 | 1.08 | 3.02 | 2.98 | 1.09 | 0.207

Row | Sequence | PBM binding z-score [1] | PBM binding z-score [2] | PBM binding z-score [3] | PBM binding z-score [4] | PBM binding z-score [5] | PBM binding z-score [6] | PBM binding z-score [7] | PBM binding z-score [8]
39 | CAAACTAGGTCACGAAAGGTCAAAATCGAATGAC | 5.7 | 7.53 | 8.09 | 2.25 | 8.44 | 4.89 | 2.42 | 3.13
40 | CCGAGTAGGTTACGAGAGGGCATTCAGTGCGAAT | 1.65 | 1.75 | 1.42 | 0.522 | 1.39 | 3.76 | -0.738 | 2.06
41 | CCGAGTAGGTTACCAGGGGGCATTCAGTGCGAAT | 2.4 | 2.93 | 2.52 | 0.717 | 2.06 | 3.68 | 0.758 | 3.64
42 | CTCGAAAGGTCGAGCTCAGGTGAGTATACCAAAC | 2.85 | 4.89 | 4.58 | 1.39 | 4.04 | 4.03 | 0.791 | 0.31
43 | CGAACTAGGTCAGAACAGGACATTGAAGGATGAT | 2.12 | 2.57 | 3.4 | 0.96 | 1.41 | 3.72 | 0.36 | 0.369
44 | CGAACTATGTCACCAGGACAGTGAAGAGGTTGGA | 0.797 | 0.591 | 0.719 | -0.0649 | 0.602 | 1.66 | 0.878 | 0.455
45 | CCGAGTAGGTTACGAGGTGGCATTCAGTGCGAAT | 0.473 | 0.479 | 0.466 | 0.226 | 0.697 | 0.837 | -0.2 | 0.0157
46 | CCGAGTGGGTTACGAGGGGGCATTCAGTGCGAAT | 1.94 | 2.95 | 2.18 | 1.09 | 1.75 | 3.72 | 0.652 | 3.43
47 | ATATGTAGGTTAGGGTCATTCTGAAAGTAGGGAA | 3.35 | 3.61 | 2.78 | 2.79 | 4.88 | 4.05 | 3.12 | 3.77
48 | GCTCGGGGGACAAGGTCAGAGCTTTGTCCGTAGA | 3.12 | 4.71 | 4.55 | 1.43 | 3.63 | 3.48 | 1.91 | 1.47
49 | GCTGCTAGGTCAGGTTGGTCAGCTAACGGGTACG | 2.53 | 2.7 | 3.45 | 0.582 | 0.927 | 1.84 | 0.48 | 0.466
50 | AAAATGAGGTTAAGATCAGGGAAACAGAATACAT | 1.03 | 2.28 | 1.37 | 1.32 | 2.73 | 2.75 | 0.772 | 0.778
51 | CCGAGTAGGTTAGGAGGGGGCATTCAGTGCGAAT | 2.05 | 2.89 | 2.76 | 1.76 | 1.87 | 3.46 | 1.44 | 4.12
52 | TCTAGTTGGTCACGGGGGTCACACACGACGGGTA | 4.5 | 6.36 | 5.7 | 2.07 | 6.5 | 4.03 | 3.01 | 4.15
53 | TGGAGTAGGTTACGGGGGCATTCAGGGATGAAGA | 2.94 | 3.75 | 3.39 | 2.16 | 2.83 | 4.11 | 2.48 | 3.94
54 | CTAACTAGGTCACCGGAAGGTCAAAGTCCGCATG | 5.66 | 8.24 | 7.39 | 2.16 | 6.18 | 4.48 | 2.98 | 2.9
55 | TAGCCTCGGTCATTCAGGGGCCAGTATAGAAAGC | 2.44 | 3.5 | 3.37 | -0.617 | 0.151 | 1.46 | -0.717 | -0.088
56 | TCTCGGAGGACACGAAAGGGCAGAGCTCGACATC | 2.21 | 1.52 | 2.06 | 0.584 | 0.474 | 1.76 | 0.0765 | -0.17
57 | AGTGAAAGTTCAGGACGAGGTAACGTAAAGCACG | 3.13 | 4.55 | 4.38 | 2.84 | 2.54 | 3.93 | 1.95 | 2.34
